Shown are actives, neighbours in structure and some others; about 3.8% of the full set was active somewhere.
HepG2 viability – kills HepG2 cells in TGF-b inhibitor counter-screen. AID 588856. HepG2 CAGA-GFP viability, ATP luminescence, 18 h. Potency, µM (top dose mostly 46.1 µM), inactives show at the top dose activity change, negative = cytotoxicity, usual class: cytotoxic. 410,000 compounds, 0.76% hits
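HepG2 CAGA-GFP cells (1000/well, DMEM with 1% FBS) received compound, then TGF-beta at 500 pg/mL final, and were incubated 18 hours at 37 degrees C. Viability was read by CellTiter-Glo luminescence. Media-only wells were set as complete cell-killing and DMSO as no toxicity.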
ATXN2 expr inh – inhibitors of ATXN2 expression. HEK-293 ATXN2-luciferase reporter, luminescence, 24 h. Potency, µM (doses to about 57 µM), without a hit: at the top dose activity change, negative = inhibition, most hits filed as inhibitors. 360,000 compounds, 0.72% hits. AID 1745845; also: % is scaled to controls: 0 for no effect and ±100 for the full control effect; nearly all actives have a fitted effect of over 55% in size
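qHTS (up to 57 uM final) was run with 24 h compound exposure of reporter cells at 37 °C. Each well was multiplexed: SteadyGlo luminescence measured ATXN2-luciferase expression after a fluorogenic Gly-Phe-AFC viability readout (25 uM final).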
ATXN viability – cell viability loss in ATXN counter-screen; S2 cells (HEK-293 line with an ATXN2-luciferase reporter) viability, CellTiter-Fluor protease fluorescence, 24 h; Potency, µM (highest dose often 56.7 µM), hits mostly cytotoxic; 400,000 compounds, 0.49% hits; AID 651635; also: nearly all actives have a fitted effect of over 40% in size
HT1080 IDH1KD tx – toxicity to HT-1080 IDH1 knockdown cells (counter line); HT-1080 IDH1 knockdown viability, ATP luminescence, 48 h; Potency, µM (highest dose often 46.1 µM), inactives show at the highest dose activity, negative = toxicity, actives largely listed as cytotoxic; 360,000 compounds, 2% hits; AID 686971;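 also: 0% = DMSO wells and -100% = cell-free medium wells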
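Luminescent ATP read-out (CellTiter-Glo, 10 min at room temperature) after 48 h compound exposure at 37 °C gave viability of IDH1-knockdown HT-1080 cells. Activity was normalised to DMSO and cell-free wells, then fitted as concentration-response curves.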
TGFb SMAD3 inh – TGF-b pathway inhibition | HepG2 CAGA-GFP TGF-b/SMAD3 reporter, GFP fluorescence, 18 h; TGF-beta stimulated, 500 pg/mL final | Potency, µM (series often up to 46.1 µM), without a hit: top-dose activity, negative = inhibition, usual class: inhibitors | 410,000 compounds, 1.2% hits | AID 588855; also: % is scaled to controls: 0 for no effect and ±100 for the full control effect; nearly all actives have a fitted effect of over 65% in size
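Inhibition of TGF-beta-driven CAGA-GFP reporter expression in HEPG2 cells is measured by cellular GFP fluorescence after 18 h stimulation with 500 pg/mL recombinant TGF-beta in 1% FBS medium at 37 degrees C.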
HT1080NT lethal – kills 2HG-producing HT-1080-NT fibrosarcoma cells; 360,000 compounds, 1.6% hits; Potency, µM (series often up to 46.1 µM), without a hit: at the top dose activity, negative = less viability, actives largely listed as cytotoxic; AID 686970; HT-1080-NT fibrosarcoma viability, CellTiter-Glo ATP luminescence, 48 h;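 also: NT is the 2HG producing partner of a matched IDH1 knockdown line; 0% = DMSO-treated cells and -100% = media-only wells without cells; nearly all actives have a fitted effect of over 55% in size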
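Compounds were tested in concentration-response format on HT-1080-NT cells for 48 hours at 37 degrees C. Cell viability came from CellTiter-Glo luminescence; curves were classified by r2, response magnitude and activity.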
Numbers without * were called inactive; i = inactive; ? = inconclusive; / = no result given. Calls follow the shape of the dose curve; as a rule, active = well fitted curve in the direction sought with a large enough effect; inconclusive = small, poorly fitted or top-dose-only effect, or another doubt; inactive = no such curve, though single readings can be large; an effect the other way counts as inactive or inconclusive. Potency is read from the fitted curve at half-maximal effect.

SMILES	HepG2 viability	ATXN2 expr inh	ATXN viability	HT1080 IDH1KD tx	TGFb SMAD3 inh	HT1080NT lethal
O=C(CCl)N=c1sccn1Cc1ccccc1Cl	10µM*	?	/	0.092µM*	11.2µM*	0.092µM*
C=Cc1ccc(Cn2c(C(=O)O)c(CNCCc3ccccc3)c3ccc(C)cc32)cc1	-110.6%	?	22.4µM*	/	?	/
CCC1CN(C(=O)N2CCC(C(=O)N3CCN(c4cccc(C)c4C)CC3)CC2)c2ccccc2O1 (stereo not drawn)	-76.7%	/	/	/	?	/
CCN(C(=O)COC(=O)c1cccc2ccccc12)c1c(N)n(Cc2ccccc2)c(=O)[nH]c1=O	-8.6%	-9.8%	i	-3.8%	-16.7%	-6.2%
Cc1cccc(N2CCN(C(=O)c3[nH]c(C(F)(F)F)nc3-c3ccccc3)CC2)c1C	-6.0%	5.7%	i	0.581µM*	?	?
COC(=O)[C@H](CC(C)C)NS(=O)(=O)NC(=O)OC(C)(C)C	3.6%	/	/	/	7.9%	/
Cc1nc(SCc2cc(=O)c3cccc(F)c3[nH]2)n[nH]1	-3.2%	12.1%	i	/	-19.2%	/
O=c1cccccc1NCc1ccccc1	-6.5%	/	/	0.2%	-13.3%	2.3%
O=C(NCc1ccco1)c1c[nH]c2ccc(S(=O)(=O)Nc3ccc(F)cc3F)cc2c1=O	-29.6%	-19.1%	i	/	4.3%	/
COc1ccc(-n2c(=O)c3sc4ccccc4c3n(C)c2=O)cc1	2.1%	-1.7%	i	/	-10.5%	/
Cc1nc(NC(N)=S)sc1C(=O)Nc1ccccc1	11.2µM*	5.9%	i	?	3.0%	-7.9%
O=C(Nc1nc(-c2ccccn2)cs1)c1ccc(Cl)s1	-14.6%	?	i	4.11µM*	?	?
CC(C)CN(CC(C)C)CC(O)COc1ccccc1Br (stereo not drawn)	11.2µM*	-28.1%	i	?	11.2µM*	?
Oc1c(CN2CCN(c3ccccn3)CC2)cc(Cl)c2cccnc12	-51.7%	?	i	?	?	?
Cc1cccc(N2CCN(C(=O)c3ccnn3C)CC2)c1C	7.6%	5.5%	i	0.3%	0.1%	-4.1%
Cc1nc(Nc2ccc(Cl)cc2)cc(-c2ccccc2)n1	-67.2%	?	?	/	?	/
CC(C)CNC(=S)N1CCN(c2nc(-c3ccc(Cl)cc3)cs2)CC1	-39.6%	15.8µM*	?	?	?	?
C[n+]1ccnc2ccccc21	-104.9%	/	/	/	5.01µM*	/
COc1cc2c(=O)[nH]c3cc([N+](=O)[O-])ccc3c2cc1[N+](=O)[O-]	-1.9%	/	i	1.9%	2.7%	2.6%
Nc1nsc2ccccc12	-79.1%	-28.1%	i	2.51µM*	?	2.51µM*
CCCOc1ccc(CNC(=O)CN2C(=O)c3cccnc3Oc3ccc(C)cc32)cc1	-19.2%	/	/	/	0.0%	/
O=C(CN1CCCCCCC1)N/N=C/c1ccc([N+](=O)[O-])o1	20µM*	-20.3%	i	-29.5%	12.6µM*	-13.8%
CC(C)(C)c1ccc(C(=O)Nc2ccc(C(=O)NCc3cccnc3)cc2)cc1	-0.9%	-21.6%	i	1.03µM*	5.7%	1.64µM*
NS(=O)(=O)c1ccc(N/N=C/c2cn(-c3ccccc3)nc2-c2cccs2)cc1	11.2µM*	1.4%	i	20.6µM*	10µM*	23.1µM*
CCOc1ccccc1C(=O)Oc1c(S(=O)(=O)c2ccc(C)cc2)c(C)nn1-c1ccccc1	-65.6%	?	?	/	?	/
SMILES	HepG2 viability	ATXN2 expr inh	ATXN viability	HT1080 IDH1KD tx	TGFb SMAD3 inh	HT1080NT lethal
COCCCNC(=O)C[C@H]1C[C@H](C(=O)N(C(C)C)C(C)C)[C@@]2(C)c3[nH]c4cc(-c5ccco5)ccc4c3CCN2C1=O	-22.1%	-17.9%	i	1.2%	11.2µM*	-3.0%
CC1=Nc2cc(C(=O)NCC3CCCO3)ccc2Sc2ccc(Br)cc21 (stereo not drawn)	-14.2%	/	?	16.4µM*	?	10.3µM*
C[C@@]12C[C@@]3(O)O[C@@H](O1)[C@]1(COC(=O)c4ccccc4)[C@@H]3C[C@@]12O[C@@H]1O[C@H](CO)[C@@H](O)[C@H](O)[C@@H]1O	/	5.0%	/	/	/	/
C=CCc1cccc(/C=N/NC(=O)CCC(=O)Nc2ccc(F)cc2)c1O	-16.4%	3.55µM*	i	23.1µM*	?	?
COc1ccc(NC(=S)Nc2ccc(C)c(Cl)c2)cc1OC	6.7%	-4.1%	i	12.2%	-17.0%	-9.5%
Cc1ccc2nc(C(C)(C)C)c(Cc3cccc(F)c3)n2c1	-22.8%	?	?	23.1µM*	?	16.4µM*
C[C@H](C[C@H](O)[C@H]1OC1(C)C)C1=C2C[C@H](O)C3[C@@]4(C)CCC(=O)C(C)(C)C4CC[C@]3(C)[C@@]2(C)CC1 (stereo partly drawn)	15.8µM*	?	25.1µM*	?	?	?
C=C1CCN(C(Cc2ccccc2)C(=O)NC2CCN(Cc3ccccc3)CC2)S(=O)(=O)c2ccccc21 (stereo not drawn)	4.1%	/	/	/	-7.1%	/
O=C(c1ccccc1F)n1c2c(c3ccccc31)CCCC2	-13.7%	-14.9%	i	14.6µM*	-23.8%	?
O=C(N/N=C/c1cc(Cl)ccc1O)C(=O)Nc1ccccc1OC(F)(F)C(F)F	-8.6%	12.6µM*	i	?	?	?
COc1ccc(C(=O)CN2C(=O)c3ccccc3S2(=O)=O)cc1	-26.3%	0.501µM*	i	2.8%	0.4%	26.8%
COc1ccc(CN2CCC3(CC2)c2ccccc2[C@@H](NC(=O)c2ccco2)[C@@H]3OC)c(O)c1	/	/	i	/	/	/
CCN(C)c1ccc(/C=N\n2nnnc2N)cc1	3.0%	136.1%	i	5.17µM*	1.0%	?
